Measurements: PubChem BioAssay (NCI)
The panel holds about 79,000 compounds, 15% with a hit somewhere; the sample as a whole holds those more often. Active and inactive are the calls of the source. No stated cut-off is given here; in the data, active means growth inhibition above about 70%; inactive means the rest.

Experiments:
[1] = NCI Yeast Anticancer Drug Screen. Data for the rad52 strain (AID 147);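 further: 0% = growth of vehicle-treated control cultures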; conditions: S. cerevisiae rad52 mutant growth inhibition, hits give high values
Procedure, shortened: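 Screen used a yeast mutant impaired in DNA repair. After compound exposure, growth was measured. Values reflect inhibition compared with vehicle-treated cells.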

[2] = NCI Yeast Anticancer Drug Screen. Data for the wt1 strain (AID 149);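 further: 0% = growth of vehicle-treated wt1 cultures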; conditions: S. cerevisiae wt1 strain (SPY 50644) growth inhibition, hits give high values
Procedure, shortened: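 wt1 strain grown with compound or vehicle; inhibition taken from the growth difference.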

[3] = NCI Yeast Anticancer Drug Screen. Data for the rad50EPP+ strain (AID 151);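 further: 0% = growth of vehicle-treated control cultures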; conditions: S. cerevisiae rad50 mutant strain, hits give high values
Procedure, shortened: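 Exposing the rad50EPP+ strain to each compound, growth was compared with vehicle-only cultures to give inhibition.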

[4] = NCI Yeast Anticancer Drug Screen. Data for the mgt1 strain (AID 153); conditions: S. cerevisiae mgt1 mutant growth inhibition, hits give high values
Procedure, shortened: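 Genetically defined yeast (mgt1) treated with compound; inhibition of growth expressed against vehicle-treated controls.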

[5] = NCI Yeast Anticancer Drug Screen. Data for the rad50 strain (AID 155);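 further: 0% = growth of vehicle-only cultures of the same strain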; conditions: S. cerevisiae rad50 strain growth inhibition, hits give high values
Procedure, shortened: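 DNA repair mutant yeast, compound exposure, growth read-out; inhibition is taken relative to vehicle.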

[6] = NCI Yeast Anticancer Drug Screen. Data for the mec2-1 strain (AID 157); conditions: S. cerevisiae mec2-1 strain, hits give high values
Procedure, shortened: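 Readout is yeast growth inhibition, normalised to vehicle-treated controls, in the mec2-1 strain exposed to compound.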

[7] = NCI Yeast Anticancer Drug Screen. Data for the sgs1 mgt1 strain (AID 161);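 further: 0% = growth of cultures given vehicle only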; conditions: S. cerevisiae sgs1 mgt1 strain, hits give high values
Procedure, shortened: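 Yeast cells carrying a defined DNA-repair defect were exposed to test compounds. Growth inhibition was measured relative to vehicle-treated controls.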

[8] = NCI Yeast Anticancer Drug Screen. Data for the CLN2oe strain (AID 163);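 further: 0% = growth of vehicle-only control cultures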; conditions: S. cerevisiae CLN2oe strain, hits give high values
Procedure, shortened: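 Values reflect how much compound exposure reduced yeast growth, referenced to vehicle-exposed cells. Assay organism is a strain with a defined genetic change affecting cell-cycle control.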

[9] = NCI Yeast Anticancer Drug Screen. Data for the cln2 rad14 strain (AID 165);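 further: 0% = growth equal to vehicle treated cultures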; conditions: S. cerevisiae cln2 rad14 strain, hits give high values
Procedure, shortened: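 Relative to vehicle controls, growth inhibition of compound-treated cln2 rad14 yeast was recorded.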

[10] = NCI Yeast Anticancer Drug Screen. Data for the bub3 strain (AID 167); conditions: S. cerevisiae bub3 mutant strain, hits give high values
Procedure, shortened: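 In this screen, a yeast mutant lacking normal mitotic checkpoint function is challenged with compound. Relative growth versus vehicle gives the inhibition value.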

[11] = NCI Yeast Anticancer Drug Screen. Data for the wt2 strain (AID 169);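 further: 0% = growth of vehicle-treated yeast cultures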; conditions: S. cerevisiae wt2 strain growth inhibition, hits give high values
Procedure, shortened: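 Values express reduction in yeast growth under compound treatment, referenced to vehicle-treated cells.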

[12] = NCI Yeast Anticancer Drug Screen. Data for the mlh1 strain (AID 171);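 further: 0% = growth of vehicle-treated control cultures of the same strain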; conditions: S. cerevisiae mlh1 strain growth inhibition, hits give high values
Procedure, shortened: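 Steps: expose the defined-mutant yeast strain to compound; expose a parallel culture to vehicle; measure growth; express compound effect as inhibition relative to the vehicle culture.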

[13] = NCI Yeast Anticancer Drug Screen. Data for the mlh1 rad18 strain (AID 175); conditions: S. cerevisiae mlh1 rad18 strain growth inhibition, hits give high values
Procedure, shortened: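 Test agents were incubated with a yeast strain of defined genotype (DNA damage repair defect). Inhibition of growth was derived by comparison with vehicle-exposed cultures.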

[14] = NCI Yeast Anticancer Drug Screen. Data for the rad14 strain (AID 159);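 further: 0% = growth of vehicle-treated control cultures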; conditions: S. cerevisiae rad14 strain growth inhibition, hits give high values
Procedure, shortened: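 DNA repair-defective yeast, compound-exposed; % growth inhibition derived by comparison with vehicle-treated controls.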

[15] = NCI Yeast Anticancer Drug Screen. Data for the sgs1 strain (AID 173);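 further: 0% = growth of vehicle-only control cultures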; conditions: S. cerevisiae sgs1 mutant, hits give high values
Procedure, shortened: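 Treat defined-mutant yeast with compound; measure growth; calculate inhibition relative to vehicle-treated cells.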

[16] = NCI Yeast Anticancer Drug Screen. Data for the rad18 strain (AID 177); conditions: S. cerevisiae rad18 mutant growth inhibition, hits give high values
Procedure, shortened: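 A genetically defined yeast mutant impaired in DNA damage repair was treated with test compounds, then its growth was measured against cultures receiving vehicle alone.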

[17] = at 5.0 µM (retest, dose inferred, filed as 0.5)
[18] = at 50.0 µM (retest, dose inferred, filed as 5.0)

Measured: growth inhibition

COC(=N)c1ccc(O)c(C)c1
inactive: [1]; at 1.2 µM -3% | [1]; at 3.7 µM -6% | [1]; at 11.0 µM -11% | [1]; at 33.0 µM -16% | [1]; at 100.0 µM -5% | [2]; at 1.2 µM -6% | [2]; at 3.7 µM -5% | [2]; at 11.0 µM -6% | [2]; at 33.0 µM -5% | [2]; at 100.0 µM -3% | [3]; at 1.2 µM -1% | [3]; at 3.7 µM 1% | [3]; at 11.0 µM 5% | [3]; at 33.0 µM 11% | [3]; at 100.0 µM 9% | [4]; at 1.2 µM -4% | [4]; at 3.7 µM -3% | [4]; at 11.0 µM -2% | [4]; at 33.0 µM -3% | [4]; at 100.0 µM -3% | [5]; at 1.2 µM -7% | [5]; at 3.7 µM -19% | [5]; [17] -138% | [5]; at 11.0 µM -6% | [5]; at 33.0 µM 7% | [5]; [18] 10% | [5]; at 50.0 µM 50.4% | [5]; at 100.0 µM 3% | [6]; at 1.2 µM 0% | [6]; at 3.7 µM 0% | [6]; [17] -46% | [6]; at 11.0 µM -1% | [6]; at 33.0 µM 1% | [6]; [18] -21% | [6]; at 50.0 µM 2.2% | [6]; at 100.0 µM 1% | [7]; [17] -53% | [7]; [18] -40% | [7]; at 50.0 µM -8.2% | [8]; at 1.2 µM -2% | [8]; at 3.7 µM 3% | [8]; at 11.0 µM 0% | [8]; at 33.0 µM -3% | [8]; at 100.0 µM -6% | [9]; [17] -52% | [9]; [18] -22% | [9]; at 50.0 µM -38.2% | [10]; at 1.2 µM -3% | [10]; at 3.7 µM -5% | [10]; [17] -61% | [10]; at 11.0 µM 0% | [10]; at 33.0 µM -2% | [10]; at 50.0 µM 5.2% | [10]; at 100.0 µM 4% | [11]; at 1.2 µM -2% | [11]; at 3.7 µM 0% | [11]; at 11.0 µM -2% | [11]; at 33.0 µM -4% | [11]; at 100.0 µM -1% | [12]; at 1.2 µM 6% | [12]; at 3.7 µM -6% | [12]; at 11.0 µM -7% | [12]; at 33.0 µM -7% | [12]; at 100.0 µM -7% | [13]; [17] -123% | [13]; [18] -74% | [13]; at 50.0 µM -6.9%
active: [10]; [18] 78%

Cc1ccnc2c(O)cccc12
inactive: [1]; at 1.2 µM 3% | [2]; at 1.2 µM -5% | [2]; at 3.7 µM 19% | [3]; at 1.2 µM -1% | [4]; at 1.2 µM -8% | [5]; at 1.2 µM 6% | [5]; [17] 24% | [14]; at 1.2 µM 0% | [14]; at 3.7 µM 24% | [8]; at 1.2 µM 24% | [9]; [17] 22% | [10]; at 1.2 µM -6% | [10]; at 3.7 µM 47% | [10]; [17] 41% | [11]; at 1.2 µM -8% | [11]; at 3.7 µM 25% | [12]; at 1.2 µM 14% | [15]; at 1.2 µM -13% | [15]; at 3.7 µM 59% | [16]; at 1.2 µM -3% | [16]; at 3.7 µM 60%
active: [1]; at 3.7 µM 96% | [1]; at 11.0 µM 96% | [1]; at 33.0 µM 99% | [1]; at 100.0 µM 99% | [2]; at 11.0 µM 76% | [2]; at 33.0 µM 93% | [2]; at 100.0 µM 98% | [3]; at 3.7 µM 98% | [3]; at 11.0 µM 99% | [3]; at 33.0 µM 99% | [3]; at 100.0 µM 99% | [4]; at 3.7 µM 73% | [4]; at 11.0 µM 91% | [4]; at 33.0 µM 99% | [4]; at 100.0 µM 99% | [5]; at 3.7 µM 97% | [5]; at 11.0 µM 98% | [5]; at 33.0 µM 99% | [5]; [18] 99% | [5]; at 50.0 µM 98.2% | [5]; at 100.0 µM 99% | [14]; at 11.0 µM 83% | [14]; at 33.0 µM 98% | [14]; at 100.0 µM 99% | [7]; [17] 73% | [7]; [18] 99% | [7]; at 50.0 µM 97.8% | [8]; at 3.7 µM 98% | [8]; at 11.0 µM 99% | [8]; at 33.0 µM 100% | [8]; at 100.0 µM 99% | [9]; [18] 96% | [9]; at 50.0 µM 97.5% | [10]; at 11.0 µM 98% | [10]; at 33.0 µM 99% | [10]; [18] 99% | [10]; at 50.0 µM 97.9% | [10]; at 100.0 µM 99% | [11]; at 11.0 µM 80% | [11]; at 33.0 µM 84% | [11]; at 100.0 µM 97% | [12]; at 3.7 µM 99% | [12]; at 11.0 µM 99% | [12]; at 33.0 µM 100% | [12]; at 100.0 µM 99% | [15]; at 11.0 µM 98% | [15]; at 33.0 µM 99% | [15]; at 100.0 µM 99% | [13]; [17] 87% | [13]; [18] 99% | [13]; at 50.0 µM 98.7% | [16]; at 11.0 µM 97% | [16]; at 33.0 µM 99% | [16]; at 100.0 µM 99%

CNC(=O)OCc1c(COC(=O)NC)c(C)n(-c2ccc(Br)cc2)c1C
active: [1]; at 100.0 µM 87% | [2]; at 100.0 µM 98% | [4]; at 100.0 µM 99% | [5]; at 100.0 µM 91%
inactive: [1]; at 1.2 µM -7% | [1]; at 3.7 µM -6% | [1]; at 11.0 µM -8% | [1]; at 33.0 µM 6% | [2]; at 1.2 µM -41% | [2]; at 3.7 µM -38% | [2]; at 11.0 µM -37% | [2]; at 33.0 µM -32% | [3]; at 1.2 µM -25% | [3]; at 3.7 µM -19% | [3]; at 11.0 µM -24% | [3]; at 33.0 µM -25% | [3]; at 100.0 µM -3% | [4]; at 1.2 µM -15% | [4]; at 3.7 µM -17% | [4]; at 11.0 µM -20% | [4]; at 33.0 µM 14% | [5]; at 1.2 µM -15% | [5]; at 3.7 µM -27% | [5]; [17] 27% | [5]; at 11.0 µM -17% | [5]; at 33.0 µM -2% | [5]; [18] 46% | [5]; at 50.0 µM 30.4% | [6]; at 1.2 µM -37% | [6]; at 3.7 µM -24%
